Reference: the supplement of paper PMC10849652
About 8,800 targets were measured; listed, in parts, are those with a hit and a random draw of the rest. About 0.5% of all pairs of compound and target were hits.

How the values were obtained:
Test in all cases: log2 fold change, soluble protein after heating vs DMSO (PISA); higher = thermal stabilisation; K562 lysate, 10 uM; active = over 0.2 and 3.5 SD of the protein, either way, in both replicates (recomputed)
erlotinib = compound: C#Cc1cccc(Nc2ncnc3cc(OCCOC)c(OCCOC)cc23)c1 [erlotinib]
In short: (§1)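 K562 pellets were dounce-homogenised in PBS pH 7.4 containing 1 mM MgCl2, and the crude extract, at 1 mg/mL protein, was exposed to 10 μM compound for 30 min. Aliquots were heated for 3 min across 48°C-58°C, pooled, brought to 0.5% NP-40 at 4°C and spun at 21,000xg for 90 min, with the supernatant taken as soluble protein. TMTpro 16plex LC-MS/MS with equalised channel sums quantified that protein. Values are log-two fold changes in thermal stability relative to solvent controls, taken from duplicates.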

[1] = compound: C/C(=N\NC(=O)C1=CC(=CC=C1)S(=O)(=O)N2CCOCC2)/C3=C(C=CC(=C3)Cl)O
In short: as §1

[2] = compound: C1=CC(=CC=C1C2=NC3=C(N2)C=C(C=C3)C(=O)N)OC4=CC=C(C=C4)Cl
In short: as §1

[3] = compound: C1=CC2=C(C=CC(=C2)/C=C\3/C(=O)NC(=NCC4=CC=CS4)S3)N=C1
In short: as §1

[4] = compound: C1=CC2=NC=CN=C2C=C1/C=C/3\C(=O)NC(=O)S3
In short: as §1

[5] = compound: C1=CC=C(C=C1)C2=NC(=C(N2)C3=CC=NC=C3)C4=CC(=C(C=C4)Cl)O
In short: as §1

[6] = compound: C1=CC=C2C(=C1)C3=NNC4=CC=CC(=C43)C2=O
In short: as §1

[7] = compound: C1CCN(C1)C(=O)NC2=CC=CC(=C2)NC3=NC=C(C(=N3)NCCC4=CN=CN4)Br
In short: as §1

[8] = compound: C1CN(CCC1(CC2=CC=C(C=C2)Cl)N)C3=NC=NC4=C3C=CN4
In short: as §1

IRAK-1-4 Inhibitor I = compound: C1COCCN1CCN2C3=CC=CC=C3N=C2NC(=O)C4=CC(=CC=C4)[N+](=O)[O-] [IRAK-1-4 Inhibitor I]
In short: as §1

ibrutinib = compound: C=CC(=O)N1CCC[C@@H](n2nc(-c3ccc(Oc4ccccc4)cc3)c3c(N)ncnc32)C1 [ibrutinib]
In short: as §1

[9] = compound: CC(=O)c1cnc2ccc(-c3cc(Cl)c(O)c(Cl)c3)nc2c1N[C@H]1CC[C@H](CN(C)C)CC1
In short: as §1

ralimetinib = compound: CC(C)(C)Cn1c(N)nc2ccc(-c3[nH]c(C(C)(C)C)nc3-c3ccc(F)cc3)nc21 [ralimetinib]
In short: as §1

[10] = compound: CC(C)(O)CC(=O)NCCn1ccc2ncnc(Nc3ccc(Oc4cccc(C(F)(F)F)c4)c(Cl)c3)c21
In short: as §1

[11] = compound: CC(C)C1=C2N=C(C=C(N2N=C1)NCC3=CC=CC=C3)NCCCCCCN
In short: as §1

[12] = compound: CC1=C(C(CC(=O)N1)C2=CC=C(C=C2)C(F)(F)F)C(=O)NC3=C(C=C4C(=C3)C=NN4)F
In short: as §1

[13] = compound: CC1=C(C2=C(C=C1)C(=O)C3=CC=CC=C3N2CCCN)C
In short: as §1

[14] = compound: CC1=C(C=C(C=C1)NC(=O)C2=CC(=CC=C2)C(C)(C)C#N)NC3=CC4=C(C=C3)N=CN(C4=O)C
In short: as §1

[15] = compound: CC1=C(C=C(C=C1)NC(=O)C2=CC(=CC=C2)N(C)C)NC(=O)C3=CC=C(C=C3)O
In short: as §1

[16] = compound: CC1=CC=C(C=C1)SC2=C3C=C(SC3=CN=C2)C(=O)N
In short: as §1

Measured: log2 fold change

HS1BP3 (UniProt Q53T59)
Sequence of UniProt Q53T59 (Q53T59 whole entry, looked up): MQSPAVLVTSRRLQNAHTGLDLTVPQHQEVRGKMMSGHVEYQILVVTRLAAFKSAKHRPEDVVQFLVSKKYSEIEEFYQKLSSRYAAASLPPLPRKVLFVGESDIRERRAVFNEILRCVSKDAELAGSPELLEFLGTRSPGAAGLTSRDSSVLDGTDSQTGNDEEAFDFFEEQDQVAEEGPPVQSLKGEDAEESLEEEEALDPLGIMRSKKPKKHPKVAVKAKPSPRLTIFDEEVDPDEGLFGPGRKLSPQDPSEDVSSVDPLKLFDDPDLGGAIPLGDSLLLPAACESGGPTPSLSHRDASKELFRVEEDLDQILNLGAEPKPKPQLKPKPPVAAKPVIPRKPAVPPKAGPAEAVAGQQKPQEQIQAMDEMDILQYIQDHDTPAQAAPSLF
inactive: erlotinib -0.019 | [1] -0.04 | [2] 0.007 | [3] -0.013 | [4] -0.027 | [5] -0.031 | [6] 0.029 | [7] -0.022 | [8] 0.01 | IRAK-1-4 Inhibitor I 0.01 | ibrutinib -0.01 | [9] 0.001 | ralimetinib 0.017 | [10] 0 | [11] -0.013 | [12] 0.005 | [13] 0.056 | [14] 0.016 | [15] -0.005 | [16] -0.013

HNRNPL (UniProt P14866)
Sequence of UniProt P14866 (P14866 whole entry, looked up): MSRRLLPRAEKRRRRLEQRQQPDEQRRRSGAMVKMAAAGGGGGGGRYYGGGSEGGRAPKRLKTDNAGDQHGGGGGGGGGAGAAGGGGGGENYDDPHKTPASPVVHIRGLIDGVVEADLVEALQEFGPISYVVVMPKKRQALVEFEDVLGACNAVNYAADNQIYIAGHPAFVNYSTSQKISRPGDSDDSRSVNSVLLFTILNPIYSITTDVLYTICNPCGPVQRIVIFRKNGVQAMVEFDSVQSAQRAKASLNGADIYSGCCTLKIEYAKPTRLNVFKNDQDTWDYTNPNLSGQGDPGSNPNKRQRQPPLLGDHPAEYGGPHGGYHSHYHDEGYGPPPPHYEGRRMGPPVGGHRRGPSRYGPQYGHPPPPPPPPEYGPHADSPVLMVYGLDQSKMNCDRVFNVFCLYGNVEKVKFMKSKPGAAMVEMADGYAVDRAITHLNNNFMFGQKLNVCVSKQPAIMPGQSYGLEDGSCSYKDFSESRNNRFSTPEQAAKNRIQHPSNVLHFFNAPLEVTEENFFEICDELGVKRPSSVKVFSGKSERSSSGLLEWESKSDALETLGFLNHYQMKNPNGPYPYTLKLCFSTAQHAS
inactive: erlotinib 0.054 | [1] 0.073 | [2] 0.022 | [3] -0.007 | [4] 0.013 | [5] 0.033 | [6] -0.041 | [7] -0.017 | [8] -0.003 | IRAK-1-4 Inhibitor I 0.014 | ibrutinib -0.015 | [9] 0.012 | ralimetinib 0.047 | [10] 0.046 | [11] 0.051 | [12] 0 | [13] 0.021 | [14] 0.001 | [15] 0.058 | [16] 0.032

KHK isoform 2 (UniProt P50053)
Sequence of UniProt P50053 (P50053 whole entry, looked up): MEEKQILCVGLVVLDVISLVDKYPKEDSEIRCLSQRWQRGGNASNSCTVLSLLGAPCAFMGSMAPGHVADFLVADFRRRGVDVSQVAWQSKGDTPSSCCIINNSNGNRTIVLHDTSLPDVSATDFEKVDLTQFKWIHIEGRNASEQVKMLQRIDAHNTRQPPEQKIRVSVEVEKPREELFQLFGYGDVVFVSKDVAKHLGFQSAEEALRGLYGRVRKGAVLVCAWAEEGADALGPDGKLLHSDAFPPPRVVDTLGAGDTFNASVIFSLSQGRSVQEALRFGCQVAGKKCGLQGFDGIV
inactive: erlotinib -0.07 | [1] 0.024 | [2] 0.072 | [3] -0.005 | [4] 0.044 | [5] 0.069 | [6] 0.044 | [7] 0.032 | [8] -0.018 | IRAK-1-4 Inhibitor I 0.084 | ibrutinib 0.023 | [9] 0.039 | ralimetinib 0.001 | [10] -0.032 | [11] -0.033 | [12] 0.013 | [13] -0.025 | [14] 0.185 | [15] -0.033 | [16] -0.04

INPPL1 (UniProt O15357)
Sequence of UniProt O15357 (O15357 whole entry, looked up): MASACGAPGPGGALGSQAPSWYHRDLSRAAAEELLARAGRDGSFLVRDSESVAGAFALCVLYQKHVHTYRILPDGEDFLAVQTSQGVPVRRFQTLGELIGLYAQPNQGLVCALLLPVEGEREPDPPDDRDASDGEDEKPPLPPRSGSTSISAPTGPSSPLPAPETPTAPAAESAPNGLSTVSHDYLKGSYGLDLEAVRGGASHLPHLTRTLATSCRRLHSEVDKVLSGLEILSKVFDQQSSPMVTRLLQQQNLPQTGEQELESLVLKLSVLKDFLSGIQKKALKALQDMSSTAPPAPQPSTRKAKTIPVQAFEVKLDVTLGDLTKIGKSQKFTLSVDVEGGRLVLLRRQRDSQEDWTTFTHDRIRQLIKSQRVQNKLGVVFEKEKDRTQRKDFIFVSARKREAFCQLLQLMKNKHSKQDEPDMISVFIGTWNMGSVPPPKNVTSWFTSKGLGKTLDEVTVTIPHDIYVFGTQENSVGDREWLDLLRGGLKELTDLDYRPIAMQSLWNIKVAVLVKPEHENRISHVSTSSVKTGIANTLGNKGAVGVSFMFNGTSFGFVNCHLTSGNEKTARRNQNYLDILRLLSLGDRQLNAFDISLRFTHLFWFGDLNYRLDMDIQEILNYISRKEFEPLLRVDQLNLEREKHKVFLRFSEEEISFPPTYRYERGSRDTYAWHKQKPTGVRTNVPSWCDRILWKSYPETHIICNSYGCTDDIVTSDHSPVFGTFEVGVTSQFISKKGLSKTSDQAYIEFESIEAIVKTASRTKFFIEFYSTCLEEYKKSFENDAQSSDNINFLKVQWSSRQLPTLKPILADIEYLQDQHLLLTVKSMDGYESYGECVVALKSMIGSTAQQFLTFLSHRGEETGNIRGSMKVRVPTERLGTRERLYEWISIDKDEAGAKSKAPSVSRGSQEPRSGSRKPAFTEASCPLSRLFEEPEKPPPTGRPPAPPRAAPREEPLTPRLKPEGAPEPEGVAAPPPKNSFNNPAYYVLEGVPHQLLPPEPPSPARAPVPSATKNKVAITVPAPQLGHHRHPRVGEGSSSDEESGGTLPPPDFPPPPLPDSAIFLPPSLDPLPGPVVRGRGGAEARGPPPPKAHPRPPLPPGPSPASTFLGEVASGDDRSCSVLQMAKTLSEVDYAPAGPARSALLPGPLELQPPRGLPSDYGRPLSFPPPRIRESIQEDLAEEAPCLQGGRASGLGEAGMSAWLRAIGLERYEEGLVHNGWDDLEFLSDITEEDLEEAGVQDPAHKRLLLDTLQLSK
inactive: erlotinib -0.01 | [1] -0.034 | [2] -0.018 | [3] -0.052 | [4] -0.006 | [5] -0.02 | [6] -0.051 | [7] -0.021 | [8] 0.003 | IRAK-1-4 Inhibitor I -0.034 | ibrutinib 0.012 | [9] 0.02 | ralimetinib 0.049 | [10] -0.013 | [11] 0.004 | [12] 0.011 | [13] -0.005 | [14] -0.001 | [15] 0.034 | [16] 0.014

GTF2I (UniProt P78347)
Sequence of UniProt P78347 (P78347 whole entry, looked up): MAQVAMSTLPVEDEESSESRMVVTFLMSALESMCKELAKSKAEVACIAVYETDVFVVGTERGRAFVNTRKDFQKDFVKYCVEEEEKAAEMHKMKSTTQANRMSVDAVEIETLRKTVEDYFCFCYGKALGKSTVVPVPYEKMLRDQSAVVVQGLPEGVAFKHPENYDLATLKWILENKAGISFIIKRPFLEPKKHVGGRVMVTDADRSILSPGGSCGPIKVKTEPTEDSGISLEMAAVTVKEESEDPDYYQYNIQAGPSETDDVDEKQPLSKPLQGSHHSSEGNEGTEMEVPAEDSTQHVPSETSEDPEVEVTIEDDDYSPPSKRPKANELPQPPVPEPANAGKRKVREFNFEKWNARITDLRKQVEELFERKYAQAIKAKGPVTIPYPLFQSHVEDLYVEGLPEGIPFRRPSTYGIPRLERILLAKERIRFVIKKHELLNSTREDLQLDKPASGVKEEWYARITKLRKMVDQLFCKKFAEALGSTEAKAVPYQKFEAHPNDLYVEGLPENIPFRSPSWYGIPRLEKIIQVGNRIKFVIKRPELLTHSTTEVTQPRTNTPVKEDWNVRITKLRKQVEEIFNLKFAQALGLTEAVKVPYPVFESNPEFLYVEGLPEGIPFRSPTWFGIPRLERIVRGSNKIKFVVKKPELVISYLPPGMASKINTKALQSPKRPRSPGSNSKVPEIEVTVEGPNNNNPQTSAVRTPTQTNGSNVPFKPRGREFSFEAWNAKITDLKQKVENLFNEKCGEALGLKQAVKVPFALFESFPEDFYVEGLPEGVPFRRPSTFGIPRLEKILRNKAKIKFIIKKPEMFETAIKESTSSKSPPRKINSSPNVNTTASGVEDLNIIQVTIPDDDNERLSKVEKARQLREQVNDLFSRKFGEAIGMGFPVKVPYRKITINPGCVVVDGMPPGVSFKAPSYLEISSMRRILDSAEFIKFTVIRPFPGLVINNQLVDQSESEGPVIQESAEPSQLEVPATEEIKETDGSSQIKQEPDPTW
inactive: erlotinib -0.005 | [1] 0.016 | [2] -0.02 | [3] 0.018 | [4] 0.008 | [5] -0.003 | [6] -0.034 | [7] -0.002 | [8] -0.031 | IRAK-1-4 Inhibitor I -0.007 | ibrutinib -0.004 | [9] -0.002 | ralimetinib 0.007 | [10] -0.004 | [11] 0.012 | [12] -0.007 | [13] 0.005 | [14] -0.027 | [15] 0.033 | [16] -0.001

GUSB (UniProt P08236)
inactive: erlotinib -0.053 | [1] -0.043 | [2] 0.135 | [3] -0.072 | [4] -0.041 | [5] -0.058 | [6] -0.072 | [7] -0.003 | [8] 0.055 | IRAK-1-4 Inhibitor I 0.066 | ibrutinib 0.06 | [9] -0.099 | ralimetinib 0.056 | [10] -0.097 | [11] 0.099 | [12] -0.075 | [13] 0.069 | [14] 0.044 | [15] -0.029 | [16] -0.088

HAUS7 isoform 2 (UniProt Q99871)
Sequence of UniProt Q99871 (Q99871 whole entry, looked up): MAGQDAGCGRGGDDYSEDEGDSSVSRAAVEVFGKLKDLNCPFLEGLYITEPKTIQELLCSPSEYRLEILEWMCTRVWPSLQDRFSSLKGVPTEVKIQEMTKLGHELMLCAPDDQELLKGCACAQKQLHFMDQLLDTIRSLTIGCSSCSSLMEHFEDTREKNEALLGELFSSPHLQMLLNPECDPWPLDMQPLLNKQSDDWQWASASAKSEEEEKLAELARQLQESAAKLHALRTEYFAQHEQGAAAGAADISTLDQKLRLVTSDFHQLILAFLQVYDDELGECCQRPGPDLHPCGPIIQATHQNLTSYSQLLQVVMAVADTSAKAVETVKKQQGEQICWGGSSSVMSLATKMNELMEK
inactive: erlotinib 0.104 | [1] 0.106 | [2] 0.028 | [3] -0.005 | [4] 0 | [5] 0.048 | [6] -0.006 | [7] -0.011 | [8] 0.164 | IRAK-1-4 Inhibitor I -0.028 | ibrutinib 0.082 | [9] 0.105 | ralimetinib -0.002 | [10] -0.031 | [11] 0.05 | [12] -0.003 | [13] 0.028 | [14] -0.031 | [15] 0.021 | [16] -0.054

GPLD1 (UniProt P80108)
inactive: [13] -0.058 | [14] -0.187

GTPBP6 (UniProt O43824)
Sequence of UniProt O43824 (O43824 whole entry, looked up): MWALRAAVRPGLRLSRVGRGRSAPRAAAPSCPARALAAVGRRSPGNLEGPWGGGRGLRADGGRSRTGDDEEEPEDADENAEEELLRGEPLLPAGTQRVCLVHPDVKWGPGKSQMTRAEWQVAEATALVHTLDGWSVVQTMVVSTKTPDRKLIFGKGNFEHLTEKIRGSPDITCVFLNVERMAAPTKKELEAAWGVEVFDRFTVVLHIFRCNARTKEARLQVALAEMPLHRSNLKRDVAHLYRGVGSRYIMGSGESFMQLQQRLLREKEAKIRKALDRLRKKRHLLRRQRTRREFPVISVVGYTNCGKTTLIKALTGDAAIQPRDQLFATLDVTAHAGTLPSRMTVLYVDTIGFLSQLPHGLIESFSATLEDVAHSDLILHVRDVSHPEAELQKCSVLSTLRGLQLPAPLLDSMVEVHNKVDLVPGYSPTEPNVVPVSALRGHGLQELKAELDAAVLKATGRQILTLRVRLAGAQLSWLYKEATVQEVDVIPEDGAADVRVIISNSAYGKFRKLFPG
inactive: [1] 0.187 | [3] 0.11 | [6] -0.048 | [7] -0.082 | [8] 0.037 | [13] -0.617
